Active and inactive are the calls of the source.

A short description of one assay: optical density shifts of acrAB sulA E. coli – strain DRC41, OD650, 48 h, E. coli filamentation inducer project, primary screen (AID 1152).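 Note: E. coli MC1000 strain DRC41 lacking acrAB efflux pump and sulA.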 The settings on record: higher = more signal, called active from +8 up or from −8 down.
Take `COc1cc2c(cc1O)C(C1CC1)N(C)CC2` (centres undefined): the z-score is 0.941 (inactive). The same measure, in the same setting: the value for `COC(=O)[C@@]1(Cc2ccc(OC)cc2)[C@H]2c3cc(C(=O)N4CCCC4)n(CCO)c3C[C@H]2CN1C(=O)c1ccccc1` was -1.72 (inactive); that for `[N-]=[N+]=Nc1ccccc1C[C@]1(C(=O)N2CCOCC2)COC(c2ccc(OCCCO)cc2)=N1` was 1.59 (inactive); that for `O=C1C2C=CC(C(O)c3ccco3)N(Nc3ccccc3F)C2C(=O)N1c1ccccc1` (centres undefined) was -1.72 (inactive). Turning to `CCCCCN1CC=CC23O[C@@H]4/C=C\CCCOC(=O)C4[C@H]2C(=O)N(C(C)CO)[C@@H]3C1=O` (some centres undefined), the z-score is 1.2 (inactive). Still for that read-out and setting: the value for `COC(=O)c1c(CC[C@@H](CO)NC(=O)N2CCC[C@H]2Cn2cc(C3(O)CCCCC3)nn2)oc(C(C)=O)c1C(=O)OC` was -0.955 (inactive); that for `CCCCNC(=O)c1ccc(C#CC(C)(C)C)c(OC(C)=O)c1` was 0.567 (inactive). On the same count and under the same terms, the value for `COc1ccccc1CN1C(=O)c2ccccc2[C@](Cc2ccccc2I)(C(=O)O)[C@@H]1c1ccc(CO)cc1` was 1.03 (inactive).

A further assay is described as follows: probe aLefty1 binding on compound microarray – biochemical, small-molecule microarray, 635/667 nm fluorescence, primary screen (AID 1153).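 Note: score merges spot fluorescence with signal-to-noise ratio from the scanned slide images.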 To be noted: higher = more signal.
As to `COC(=O)[C@@]1(Cc2ccc(OC)cc2)[C@H]2c3cc(C(=O)N(C)C)n(Cc4ccc(C)o4)c3C[C@H]2CN1C(=O)c1ccccc1`, the composite z-score was determined as 0.346. The same measure, in the same setting: the value for `CCCCCN1CC=CC23O[C@@H]4/C=C\CCC(C)OC(=O)C4[C@H]2C(=O)N(C(CO)C(C)C)[C@@H]3C1=O` (some centres undefined) was -0.106; that for `CCOC(=O)C[C@H]1[C@H](OC(=O)c2ccccc2-c2ccccc2)[C@@H](NC(=O)c2ccc3ccccc3n2)c2cc(OCCCO)ccc2N1C(=O)Cc1ccc(OC)cc1` was 0.0986; that for `O=C1OCCC/C=C\[C@H]2OC34C=CCN(c5ccc6ccccc6c5)C(=O)[C@H]3N(CCO)C(=O)[C@@H]4C12` (some centres undefined) was 0.0313.

Consider `O=C1N(Cc2ccccc2)c2ccccc2C[C@]12N=C(c1ccc(OCCCO)cc1)O[C@@H]2c1ccccc1`, for which the composite z-score was -0.0968. The same measure, in the same setting: the value for `O[C@@H](Cc1ccccc1)[C@@H](/C=C/C1CC1)N(CC#Cc1ccccc1)Cc1ccccc1Br` was 0.187; that for `O=C(C1N=C(c2ccc(OCCCO)cc2)N(c2ccccc2)O1)N1CCCCC1` (centres undefined) was 0.0338. Still for that read-out and setting: the value for `CC(C)[Si]1(C(C)C)OCc2cc(-c3ccc(-c4ccc(Cl)c(Cl)c4)o3)nc(-c3ccccc3)c21` was -0.0501. The same measure, in the same setting: the value for `COc1ccc([Si](C)(C)[C@@H]2[C@@H](CCO)O[C@]3(C(=O)N(Cc4ccccc4)c4ccc(NC(=O)[C@H](C)O)cc43)[C@H]2C)cc1` was 0.621; that for `COc1cc(NN2C(C(O)c3ccc(N(C)C)cc3)C=CC3C(=O)N(c4ccccc4)C(=O)C32)cc(OC)c1OC` (centres undefined) was 0.315. Take `Cn1cccc1C(O)C1C=CC2C(=O)N(c3ccccc3)C(=O)C2N1Nc1ccccc1` (centres undefined): the composite z-score stood at 0.358. Same read-out and setting: the value for `CCOC(=O)C=Cc1cccc(C)c1O` was -0.0011; that for `COC(=O)C1=CC(CCCO)=CC(c2cccs2)N(Cc2cccc(OC(F)(F)F)c2)C=C1C(=O)OC` (centres undefined) was -0.126. Same read-out and setting: the value for `[N-]=[N+]=Nc1ccccc1[C@@H]1OC(c2ccc(OCCCO)cc2)=N[C@]1(Cc1ccccc1)C(=O)N1CCCCC1` was 0.282; that for `C=CCNC(=O)[C@@H]1[C@H]2C(=O)O[C@H](c3ccccc3)[C@H](c3ccccc3)N2[C@H](c2ccc(O)cc2)[C@@]12C(=O)N(C(=O)OCCOC)c1ccc(C#CC3=CCCCC3)cc12` was 0.319; that for `CCOC(=O)C[C@H]1[C@H](OC(=O)c2cc3ccccc3oc2=O)[C@@H](NC(=O)CC(C)C)c2cc(OCCCO)ccc2N1C(=O)c1ccc2ccccc2n1` was -0.0061. On the same count and under the same terms, the value for `NCCCCCNC(=O)[C@@H]1C[C@@H]2C(=O)N[C@@H](CCCCN)C(=O)N2[C@@H]1c1ccc(O)cc1` was 0.739; that for `CC(C)C(CO)N1C(=O)[C@@H]2C3C(=O)OCCC/C=C\[C@H]3OC23C=CCN(Cn2nnc4ccccc42)C(=O)[C@@H]13` (some centres undefined) was -0.147; that for `[N-]=[N+]=NCc1ccccc1C[C@@]1(C(N)=O)N=C(c2ccc(OCCCO)cc2)O[C@@H]1c1ccccc1` was 0.408. Regarding `CCOC(=O)C[C@H]1[C@H](OC(=O)c2ccc(C(=O)c3ccccc3)cc2)[C@@H](NC(=O)CC(C)C)c2cc(OCCCO)ccc2N1C(=O)c1ccccc1`, the composite z-score was -0.191. The same measure, in the same setting: the value for `CC(C)[Si](C#C[Si](C(C)C)(C(C)C)C(C)C)(O[C@H](c1ccccc1)c1cn(Cc2ccccc2)nn1)C(C)C` was 0.0997. In turn, `COC(=O)C/C=C/C[C@]1(O)C(=O)N(C)c2ccccc21` came in with a composite z-score of -0.147. Same read-out and setting: the value for `CN1C(=O)C2C=CC(C(O)c3cccn3C)N(Nc3ccc([N+](=O)[O-])cc3[N+](=O)[O-])C2C1=O` (centres undefined) was 0.551; that for `C=CCN1Cc2ccccc2[C@@H]2OC(c3ccc(OCCCO)cc3)=N[C@]2(CC=C)C1=O` was 1.49; that for `CCCC=C(CCC)[C@@H](NP(=O)(c1ccccc1)c1ccccc1)c1ccc(-c2ccccc2)cc1` was 0.408. Still for that read-out and setting: the value for `C=C(COC)C(=O)CC[C@@H](OC(C)=O)c1cccc(OCCO)c1` was -0.152; that for `CCOC(=O)C1=CC[C@@H](c2ccccc2F)N(S(=O)(=O)c2ccc(C)cc2)[C@H]1c1ccccc1` was -0.0544; that for `O=C1O[C@H](c2ccccc2)[C@H](c2ccccc2)N2[C@H]1[C@@H](C(=O)O)[C@]1(C(=O)Nc3ccc(C#CCCO)cc31)[C@H]2c1ccccc1OCCO` was 0.0026. The same measure, in the same setting: the value for `COc1cc2c(cc1O)C(C1CC1)N(C)CC2` (centres undefined) was -0.0538. In turn, `COC(=O)[C@@]1(Cc2ccc(OC)cc2)[C@H]2c3cc(C(=O)N4CCCC4)n(CCO)c3C[C@H]2CN1C(=O)c1ccccc1` showed a composite z-score of 0.399. The same measure, in the same setting: the value for `[N-]=[N+]=Nc1ccccc1C[C@]1(C(=O)N2CCOCC2)COC(c2ccc(OCCCO)cc2)=N1` was 0.401; that for `O=C1C2C=CC(C(O)c3ccco3)N(Nc3ccccc3F)C2C(=O)N1c1ccccc1` (centres undefined) was 0.361; that for `CCCCCN1CC=CC23O[C@@H]4/C=C\CCCOC(=O)C4[C@H]2C(=O)N(C(C)CO)[C@@H]3C1=O` (some centres undefined) was -0.0984. Same read-out and setting: the value for `COC(=O)c1c(CC[C@@H](CO)NC(=O)N2CCC[C@H]2Cn2cc(C3(O)CCCCC3)nn2)oc(C(C)=O)c1C(=O)OC` was -0.101; that for `CCCCNC(=O)c1ccc(C#CC(C)(C)C)c(OC(C)=O)c1` was -0.148. On the same count and under the same terms, the value for `COc1ccccc1CN1C(=O)c2ccccc2[C@](Cc2ccccc2I)(C(=O)O)[C@@H]1c1ccc(CO)cc1` was 0.0366.
